HEK293 viab: reduces viability of HEK-293 SNCA reporter cells. Potency, µM (doses to about 57.1 µM), hits mostly cytotoxic. 0.12% of 150,000 active. HEK-293-SNCA-luc viability, GF-AFC fluorescence, 24 h; further: nearly all actives have a fitted effect of over 30% in size
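HEK-293-SNCA-luc cells (1500/well) plated 24 h, then exposed 24 h to a dilution series; GF-AFC added 30 min at 37C, fluorescence 405/540 nm; normalised to medium-only and DMSO wells, Hill fit.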
IP6K1 inh: inhibitors of human IP6K1 | AID 1645851 | activity change, % (series mostly up to about 58 µM) | Q92551 | 0.81% of 140,000 active | IP6K1 kinase, ADP-Glo luminescence, 2 h; hits give low values; in the data active means activity change below about -25%
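ADP-Glo luminescence measures ADP made by human IP6K1 during a 2 h RT reaction with ATP/IP6 (mix at 1.3 mM/130 uM); top library doses 57.5 and 19.1 uM final.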
KDM5B inh: inhibitors of human KDM5B histone demethylase. KDM5B demethylase, FDH-coupled NADH fluorescence (FDH is formaldehyde dehydrogenase). Potency, µM (doses to about 57.7 µM), actives largely listed as inhibitors. 2.6% of 220,000 active. AID 1347165; further: nearly all actives have a fitted effect of over 70% in size
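qHTS format, multiple compound concentrations. Buffer 50 mM HEPES pH 7.5/0.01% Tween-20; 200 nM KDM5BΔAP final; 10 min compound preincubation; substrate-mix levels 12.5 µM peptide, 25 µM α-KG, 0.25 mM NAD⁺; 30 min RT; ΔRFU.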
SNCA expr inh: SNCA gene expression inhibition. HEK-293 SNCA-luciferase knock-in, luminescence, 24 h. Potency, µM (highest dose often 57.2 µM), usual class: inhibitors. 0.17% of 140,000 active; further: nearly all actives have a fitted effect of over 45% in size
Each line names hits and unclear results; the compound was inactive in the other large screens. In the library only some 2.8% were active in any assay of this set; here they are far more common. Unless noted, the call rests on the fitted dose curve; in most records, active means well fitted curve in the direction sought with a large enough effect; inconclusive means small, poorly fitted or top-dose-only effect, or another doubt; inactive means no such curve, though single readings can be large; an effect the other way counts as inactive or inconclusive.

Cc1cc(CNC(=O)C2(C(N)=O)CC2)c2[nH]c(-c3ccccc3)c(C)c2c1	KDM5B inh 28µM, SNCA expr inh inconclusive
COC(=O)CNC(=O)C1=NOC2CN([S+](C)(=O)[O-])CC12 (stereo unspecified)	SNCA expr inh inconclusive
CCOC(=O)c1c(C)[nH]c(C)c1S(=O)(=O)NCC(=O)Nc1cc(Cl)ccc1OC	none
Cc1cc(NC(=O)Cc2c[nH]c3ncc(-c4ccccc4C)cc23)n(C)n1	KDM5B inh inconclusive
Cc1ccc(C(=O)NC2CCN(c3cc(-c4ccccc4)[nH]n3)CC2)cc1F	none
COc1ccccc1C(=O)N1CCN(c2cc(-c3cccs3)[nH]n2)CC1	none
O=C(NCc1ccc(N2CCOCC2)cc1)c1cc2c(s1)CN(C1CC1)C2	KDM5B inh 11µM
COCCN(C)C(=O)c1nc2nc(-c3ccccc3)c(Cl)cc2n1C	KDM5B inh inconclusive
COc1ccc2[nH]cc(CCNC(=O)C(C)(C)C)c2c1	none (no result: HEK293 viab, IP6K1 inh, SNCA expr inh)
CCCc1nc(C(=O)NC2CCCc3nc(N(C)C)ncc32)cs1 (stereo unspecified)	KDM5B inh 25µM
CN(C)CCCC(=O)NC[C@@H]1CC[C@H]2C[C@@H]1C2(C)C	none
O=C(CCn1cncn1)N(CC1CCN(Cc2ccccc2F)CC1)CC1CCCO1 (stereo unspecified)	none
O=C(c1nc(-c2ccc(F)cc2)c2cnccn12)N1CCOCC1	KDM5B inh 40µM
COc1ccc(CN2CCNc3cnc(Oc4ccccc4)cc3C2)cc1O	KDM5B inh inconclusive
CN1CCN(C(=O)C2CCCN(C3CCN(c4cc(C#N)ccn4)CC3)C2)CC1 (stereo unspecified)	KDM5B inh 28µM, SNCA expr inh inconclusive
C#CCNC(=O)c1nc(-c2cc(Cl)cc(Cl)c2)c2ccccn12	KDM5B inh 10µM
O=C(NCc1ccc2c(c1)OCO2)c1nc(-c2ccc(Cl)cc2)c2cnccn12	KDM5B inh 28µM
CC(=O)NC[C@@H]1C=C(C)[C@H](CC(=O)NCc2ccc(F)cc2)C[C@H]1C(C)C	none
O=C(c1ccc(-c2ccc(N3CCSCC3)nc2)cc1)N1CCOCC1	KDM5B inh 22µM
O=C(NCC1CC1)c1cc2n(n1)CC(c1ccc3c(c1)OCO3)OC2 (stereo unspecified)	none
O=C(Nc1ncn(Cc2c(F)cccc2Cl)n1)c1ccn(COc2ccc(Cl)cc2)n1	none (no result: HEK293 viab, IP6K1 inh, SNCA expr inh)
c1ccc(CNc2ncc(-c3ccc(N4CCOCC4)cc3)c3c2OCC3)cc1	KDM5B inh 39.8µM
O=C(NCCc1ccccn1)c1ccc2nccn2c1	KDM5B inh inconclusive
CCN1C(=O)CCC2(C(=O)N3CCOCC3)CCCC=C12 (stereo unspecified)	none
CN(C)CCCOc1ccc(-c2cnc(N)cn2)cn1	KDM5B inh 32µM
Oc1ccc(Nc2nc(-c3ccc(F)cc3F)cs2)cc1	none (no result: HEK293 viab, IP6K1 inh, SNCA expr inh)
CC(C)[C@@H](N)C(=O)N[C@@H]1C=C(C(=O)N[C@@H](CCS(C)(=O)=O)C(N)=O)C[C@@H](O)[C@@H]1O	KDM5B inh inconclusive
O=C1CC(c2noc(-c3ccoc3)n2)CN1C1CCCCC1 (stereo unspecified)	none
CCOc1ccccc1-c1noc(-c2nnn3c2COC(c2ccc(OC)cc2)C3)n1 (stereo unspecified)	KDM5B inh 18µM
COc1ccccc1-c1cc(-c2cccs2)nc2c(C)noc12	KDM5B inh 35µM
CS(=O)(=O)Cc1ccc(C(=O)Oc2ccc(Br)cc2)cc1	none (no result: HEK293 viab, IP6K1 inh, SNCA expr inh)
CC(=O)Nc1ccc(NC(=O)c2csc(NCC(C)C)n2)cc1	none (no result: HEK293 viab, IP6K1 inh, SNCA expr inh)
O=C(Cn1ccn2nc(-c3ccccc3)c(CO)c2c1=O)Nc1cccc(Cl)c1	KDM5B inh inconclusive
CCOC(=O)c1cccc(NC(=O)N2CC[C@@H](CC(=O)NCCN(C)C)[C@@H](CC)C2)c1	none
O=C(NC1CCNCC1)c1cc(C2CC2)nc2onc(C3CCCN3)c12 (stereo unspecified)	KDM5B inh 79.4µM
CC(C)(C)c1nc(C(=O)NCc2ccc(F)cc2)n2ccccc12	KDM5B inh 89µM
Cc1noc(-c2cn(C3CCN(C(=O)c4ccc(C)s4)C3)nn2)n1 (stereo unspecified)	none
O=C(NCc1c[nH]c2ncccc12)c1cccc2[nH]ccc12	KDM5B inh 35µM
Cc1noc(C)c1-c1cc2c(cc(C)n2CCN(C)C)c(-c2ccnn2C)n1	KDM5B inh 35µM, SNCA expr inh inconclusive
Cn1ncc(N2CCC(CNC(=O)c3cccc4ncccc34)C2)cc1=O (stereo unspecified)	none
Cc1ccc(-c2ccc3nnc(CNC(=O)c4ccoc4)n3n2)cc1C	KDM5B inh 16µM
Cn1c(=O)n(-c2ccc3c(c2)OCO3)c2nc(-c3ccc(Cl)cc3)nc(C(N)=O)c21	KDM5B inh inconclusive, SNCA expr inh 31.6µM
c1ccc(Cc2noc(-c3nc(-c4ccc5c(c4)OCO5)no3)n2)cc1	KDM5B inh 35µM
CC(NC(=O)Cn1cnc2c1c(=O)n(C)c(=O)n2C)c1ccc(-c2ccccc2)cc1 (stereo unspecified)	none (no result: HEK293 viab, IP6K1 inh, SNCA expr inh)
COc1ccc(OC)c(CN2CCNc3cnc(Nc4ccccc4)cc3C2)c1	KDM5B inh 35µM
O=C(c1ccc2cc[nH]c2c1)N1CCN(C(=O)c2nnn3c2COC(c2ccccc2)C3)CC1 (stereo unspecified)	KDM5B inh inconclusive
CCOc1ccc(CN(C)C(=O)c2n[nH]c(=O)c3ccccc23)cc1	none (no result: HEK293 viab, IP6K1 inh, SNCA expr inh)
Cc1noc(C)c1CO[C@@H]1COCC[C@H]1NC(=O)c1cccc(=O)[nH]1	KDM5B inh 17.8µM
O=C(OCc1ccc(F)cc1Cl)c1ccccc1Sc1ccc(C(F)(F)F)cc1[N+](=O)[O-]	none (no result: HEK293 viab, IP6K1 inh, SNCA expr inh)
CCCNC(=O)CCc1ccnc(N2CCCC2)c1	KDM5B inh 22.4µM
CSc1ccc(-c2cccc(C(=O)NCC(=O)NCc3ccccc3F)c2)cc1	HEK293 viab inconclusive (no result: KDM5B inh)
CCOc1nccnc1NC1CCN(C(=O)c2cccn2C)CC1	KDM5B inh 28µM
O=C(NC1CCS(=O)(=O)C1)c1cnn(-c2ccc(F)cc2)c1-n1cccc1 (stereo unspecified)	none (no result: HEK293 viab, IP6K1 inh, SNCA expr inh)
Cc1nn2c(c1-c1cccnc1N1CCOCC1)N(Cc1ccc3c(c1)CCO3)CCC2	KDM5B inh 25.1µM
Cc1cc(C(F)(F)F)nc(CNC(=O)c2ccc3cccc(F)c3n2)n1	KDM5B inh 22.4µM
Fc1ccc(Cc2noc(-c3nc(-c4ccc5c(c4)OCO5)no3)n2)cc1	KDM5B inh inconclusive
Cn1ncc2c(C(=O)NCc3ccc(C(F)(F)F)cc3)cc(-c3ccc(F)cc3)nc21	none (no result: HEK293 viab, KDM5B inh, SNCA expr inh)
COc1cc2ncnc(Nc3ccc(F)c(Cl)c3)c2cc1O	none (no result: KDM5B inh, SNCA expr inh)
Cn1c(CNC(=O)c2ccc3nccn3c2)nc2cc(C(F)(F)F)ccc21	KDM5B inh 20µM
COc1ccc2[nH]c(=O)c(CCC(=O)NCCCN3CCCC(C)C3)cc2c1 (stereo unspecified)	KDM5B inh 31.6µM, SNCA expr inh inconclusive
c1csc(CN2Cc3[nH]cnc3C[C@H]2c2nc(-c3ccncc3)no2)c1	KDM5B inh 28.2µM

Screens: PubChem, National Center for Advancing Translational Sciences (NCATS)
